Experimental data taken from PubChem BioAssay (Tox21).
Records with an inconclusive call do not appear. Entries that show only a call come without a potency. Some structures have more than one record in an assay (separate samples or runs), and their calls can disagree. Calls of active or inactive are those of the source. Unless noted, calls come from the whole dose curve.

What was measured:
[1] = Nuclear factor erythroid 2-related factor 2/antioxidant responsive element (Nrf2/ARE) small molecule agonists: qHTS cell viability counter screen in human keratinocytes (AID 1919968; active = well fitted curve in the direction sought with a large enough effect in the repeat runs; an effect the other way counts as inactive or inconclusive; note: nearly all actives have a fitted effect of over 55% in size; note: potency is the fitted concentration of half-maximal effect)
How it was run: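 Viability counter-screen: KeratinoSens reporter cells, DMSO-delivered compounds, 23 h at 37 C, CellTiter-Fluor fluorescence.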

[2] = Nuclear factor erythroid 2-related factor 2/antioxidant responsive element (Nrf2/ARE) small molecule agonists: luciferase reporter gene qHTS assay in human keratinocytes (AID 1919969); note: nearly all actives have a fitted effect of over 35% in size; note: potency is the fitted concentration of half-maximal effect
[3] = molecular target: Gonadotropin-releasing hormone receptor (Homo sapiens) (UniProt P30968); assay: Human gonadotropin-releasing hormone receptor (GnRHR) small molecule agonists, calcium flux assay in GnRHR-HEK293 cells (AID 1920063); note: nearly all actives have a fitted effect of over 35% in size
Gonadotropin-releasing hormone receptor (Homo sapiens), sequence (P30968 whole entry, looked up): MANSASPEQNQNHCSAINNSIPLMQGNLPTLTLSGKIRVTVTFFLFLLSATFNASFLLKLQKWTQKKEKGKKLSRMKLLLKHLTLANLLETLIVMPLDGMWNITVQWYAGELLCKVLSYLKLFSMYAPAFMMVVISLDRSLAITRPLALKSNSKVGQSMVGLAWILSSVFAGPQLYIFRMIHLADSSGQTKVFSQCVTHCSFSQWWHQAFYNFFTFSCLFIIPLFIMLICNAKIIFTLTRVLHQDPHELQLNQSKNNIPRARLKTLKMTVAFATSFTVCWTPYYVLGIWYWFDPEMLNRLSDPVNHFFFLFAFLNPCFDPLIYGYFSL
How it was run: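 Tox21-format agonist screen using human GnRHR-expressing HEK293 cells and a fluorescent calcium dye; kinetic 3-min fluorescence reading after compound addition, 15-point concentration series run in triplicate.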

[4] = molecular target: KiSS-1 receptor (Homo sapiens) (UniProt Q969F8); assay: Human kisspeptin (KISS1R) small molecule agonists, calcium flux assay in KISS1R-HEK293 cells (AID 1920064; active = well fitted curve in the direction sought with a large enough effect in the repeat runs; an effect the other way counts as inactive or inconclusive)
KiSS-1 receptor (Homo sapiens), sequence (Q969F8 whole entry, looked up): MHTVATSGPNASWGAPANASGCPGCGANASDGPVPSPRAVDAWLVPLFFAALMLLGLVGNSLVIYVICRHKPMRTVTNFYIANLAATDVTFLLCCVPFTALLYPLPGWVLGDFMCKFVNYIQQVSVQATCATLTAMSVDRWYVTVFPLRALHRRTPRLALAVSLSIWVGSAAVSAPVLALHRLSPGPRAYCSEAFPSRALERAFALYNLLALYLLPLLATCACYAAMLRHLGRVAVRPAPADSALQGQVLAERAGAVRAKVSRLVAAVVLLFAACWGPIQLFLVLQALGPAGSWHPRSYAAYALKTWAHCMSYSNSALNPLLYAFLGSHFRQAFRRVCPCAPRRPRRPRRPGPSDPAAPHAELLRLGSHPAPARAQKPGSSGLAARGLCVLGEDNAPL
How it was run: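 Intracellular calcium mobilization in KISS1R-HEK293 cells was recorded by fluorescence (Ex/Em 480/540) for 3 min following compound addition to cells pre-loaded 1 h with calcium dye.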

[5] = G protein-coupled receptor (GPCR) small molecule agonists, calcium flux assay: HEK293 wild type cell line counter screen (AID 1920065)
How it was run: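 In this agonist-mode screen, ATP is the positive control and DMSO the vehicle. Cells grow 18 h before a 1 h dye incubation at 37 C; signal is taken at Ex/Em 480/540 over 3 min.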

[6] = p53 small molecule agonists, cell-based qHTS assay with human liver microsomes (AID 1963577);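 note: p53 response element beta-lactamase reporter cells with liver microsomes plus NADPH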
How it was run: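 Steps: plate p53RE-bla cells, incubate 5 h at 37 C; add compound in DMSO; add microsomes (0.5 mg/mL final) and NADPH (0.5 mg/mL final); incubate 16 h at 37 C; add LiveBLAzer, 2 h RT; read fluorescence.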

[7] = p53 small molecule agonists, cell-based qHTS assay with rat liver microsomes (AID 1963578)
How it was run: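 Metabolic activation is supplied by rat liver microsomes with NADPH (each 0.5 mg/mL final). p53RE-bla cells incubate with compound 16 h at 37 C; reporter activity is measured by LiveBLAzer fluorescence.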

[8] = p53 small molecule agonists, cell-based qHTS assay with rat liver microsomes: qHTS cell viability counter screen (AID 1963580); note: nearly all actives have a fitted effect of over 45% in size; note: potency is the fitted concentration of half-maximal effect
How it was run: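 p53RE-bla HCT-116 cells were exposed 16 h at 37 C to compounds with rat liver microsomes (0.5 mg/mL) and NADPH (0.5 mg/mL). Viability was measured in the same wells as ATP content by CellTiter-Glo luminescence.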

[9] = p53 small molecule agonists, cell-based qHTS assay: qHTS cell viability counter screen (AID 1963581); note: nearly all actives have a fitted effect of over 45% in size
How it was run: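 Compounds are pinned onto HCT-116 p53RE-bla cells and left 16 h at 37 C. Following the reporter FRET read, ATP is quantified by CellTiter-Glo luminescence after 30 min at room temperature.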

[10] = p53 small molecule agonists, cell-based qHTS assay (AID 1963582; active = well fitted activation curve with a large enough effect in the signal ratio in the repeat runs, not every such curve was filed as active; the % refers to the signal ratio)
How it was run: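 Agonist activity was scored from beta-lactamase FRET fluorescence in p53RE-bla cells treated 16 h at 37 C with compounds in DMSO, substrate incubation being 2 h at room temperature.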

[11] = molecular target: 5-hydroxytryptamine receptor 2A (Homo sapiens) (UniProt P28223); assay: 5-hydroxytryptamine receptor 2A (HTR2A) small molecule antagonists, cell-based qHTS assay (AID 1963586); note: nearly all actives have a fitted effect of over 45% in size
5-hydroxytryptamine receptor 2A (Homo sapiens), sequence (P28223 whole entry, looked up): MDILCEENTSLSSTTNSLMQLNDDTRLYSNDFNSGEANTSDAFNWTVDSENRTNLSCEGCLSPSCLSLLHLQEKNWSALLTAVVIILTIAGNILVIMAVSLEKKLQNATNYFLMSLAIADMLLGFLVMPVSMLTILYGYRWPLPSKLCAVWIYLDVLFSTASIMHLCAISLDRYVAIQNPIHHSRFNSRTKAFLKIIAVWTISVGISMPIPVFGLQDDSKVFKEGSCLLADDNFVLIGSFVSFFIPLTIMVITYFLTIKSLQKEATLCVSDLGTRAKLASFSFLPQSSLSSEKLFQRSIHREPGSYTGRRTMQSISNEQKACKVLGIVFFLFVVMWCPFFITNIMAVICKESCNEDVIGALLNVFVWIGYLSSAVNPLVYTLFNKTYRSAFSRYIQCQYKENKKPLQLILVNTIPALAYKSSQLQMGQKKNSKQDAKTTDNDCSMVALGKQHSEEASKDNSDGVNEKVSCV
How it was run: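 Antagonist-mode intracellular calcium assay: DOI (4 nM) added after 5 min compound pre-incubation at room temperature to dye-loaded HTR2A-CHO cells. Fluorescence followed for 3 min, sampled every second.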

[12] = molecular target: 5-hydroxytryptamine receptor 2A (Homo sapiens) (UniProt P28223); assay: 5-hydroxytryptamine receptor 2A (HTR2A) small molecule agonists, cell-based qHTS assay (AID 1963587); note: nearly all actives have a fitted effect of over 30% in size
How it was run: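 CHO cells stably expressing human HTR2A, plated 18 h, loaded with calcium dye 1 h at 37 C. Agonist mode: compounds added and intracellular calcium fluorescence recorded kinetically for 2 min at 1 sec intervals.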

[13] = molecular target: Muscarinic acetylcholine receptor M1 (Homo sapiens) (UniProt P11229); assay: Cholinergic receptor muscarinic 1 (CHRM1) small molecule agonists, cell-based qHTS assay (AID 1963589); note: nearly all actives have a fitted effect of over 35% in size
Muscarinic acetylcholine receptor M1 (Homo sapiens), sequence (P11229 whole entry, looked up): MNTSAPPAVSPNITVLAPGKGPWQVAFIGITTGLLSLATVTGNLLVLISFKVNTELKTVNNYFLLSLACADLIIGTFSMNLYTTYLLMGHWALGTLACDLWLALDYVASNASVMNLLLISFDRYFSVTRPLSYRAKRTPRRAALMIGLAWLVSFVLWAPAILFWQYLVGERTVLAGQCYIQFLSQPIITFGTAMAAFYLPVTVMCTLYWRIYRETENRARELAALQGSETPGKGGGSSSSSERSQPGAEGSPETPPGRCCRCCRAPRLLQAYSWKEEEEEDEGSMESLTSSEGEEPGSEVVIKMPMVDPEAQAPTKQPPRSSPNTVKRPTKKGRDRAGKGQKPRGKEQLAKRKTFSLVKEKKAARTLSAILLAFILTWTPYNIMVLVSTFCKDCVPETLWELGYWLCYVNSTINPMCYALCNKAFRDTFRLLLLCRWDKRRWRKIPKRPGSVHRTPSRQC
How it was run: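 Stable CHRM1-CHO cells (human receptor) were incubated 18 h, dye-loaded for 1 h at 37 C and exposed to test compounds for agonist activity, with calcium-dependent fluorescence followed kinetically.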

[14] = cAMP Responsive Elements (CRE) small molecule agonists, cell-based qHTS assay (AID 1963590)
How it was run: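 FRET-based beta-lactamase readout (LiveBLAzer B/G, 2 h RT) quantified CRE activation in HEK 293T CRE-bla cells after 3 h treatment with DMSO-dissolved compounds.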

[15] = molecular target: Beta-2 adrenergic receptor (Homo sapiens) (UniProt P07550); assay: Adrenergic beta2 receptor (ADRB2) small molecule antagonists, cell-based qHTS assay (AID 1963592); note: series mostly up to about 92 µM; nearly all actives have a fitted effect of over 50% in size
Beta-2 adrenergic receptor (Homo sapiens), sequence (P07550 whole entry, looked up): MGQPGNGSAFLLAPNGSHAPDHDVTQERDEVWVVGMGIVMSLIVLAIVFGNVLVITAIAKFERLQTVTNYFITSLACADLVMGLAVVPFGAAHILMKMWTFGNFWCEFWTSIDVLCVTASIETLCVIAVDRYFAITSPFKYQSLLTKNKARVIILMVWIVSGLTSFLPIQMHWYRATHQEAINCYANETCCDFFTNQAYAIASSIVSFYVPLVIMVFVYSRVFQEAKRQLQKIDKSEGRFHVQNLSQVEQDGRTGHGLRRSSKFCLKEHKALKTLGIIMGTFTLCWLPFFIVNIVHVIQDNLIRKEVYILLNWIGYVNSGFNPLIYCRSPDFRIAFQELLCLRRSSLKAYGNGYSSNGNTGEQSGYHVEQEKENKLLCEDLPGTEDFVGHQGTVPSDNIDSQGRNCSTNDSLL
How it was run: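 Cells (CHO, stable ADRB2 overexpression) incubated 18-20hr at 37C; compounds added from DMSO; agonist mix (1nM isoproterenol, 100uM IBMX, 25uM Ro-20-1724) added; 0.5hr RT; d2-cAMP and anti-cAMP-cryptate added; 1hr RT; 665/615 nm read.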

[16] = molecular target: Beta-2 adrenergic receptor (Homo sapiens) (UniProt P07550); assay: Adrenergic beta2 receptor (ADRB2) small molecule agonists, cell-based qHTS assay (AID 1963593);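 note: CHO cells stably overexpressing human ADRB2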
How it was run: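 CHO cells stably over-expressing ADRB2 were plated overnight at 37C, then dosed with compounds plus a stimulation mix containing 100uM IBMX and 25uM Ro-20-1724 for 0.5hr at room temperature. cAMP was measured by HTRF competition, 1hr.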

[17] = molecular target: D(2) dopamine receptor (Homo sapiens) (UniProt P14416); assay: Dopamine D2 receptor (DRD2) small molecule agonists, cell-based qHTS assay (AID 1963594); note: nearly all actives have a fitted effect of over 35% in size
D(2) dopamine receptor (Homo sapiens), sequence (P14416 whole entry, looked up): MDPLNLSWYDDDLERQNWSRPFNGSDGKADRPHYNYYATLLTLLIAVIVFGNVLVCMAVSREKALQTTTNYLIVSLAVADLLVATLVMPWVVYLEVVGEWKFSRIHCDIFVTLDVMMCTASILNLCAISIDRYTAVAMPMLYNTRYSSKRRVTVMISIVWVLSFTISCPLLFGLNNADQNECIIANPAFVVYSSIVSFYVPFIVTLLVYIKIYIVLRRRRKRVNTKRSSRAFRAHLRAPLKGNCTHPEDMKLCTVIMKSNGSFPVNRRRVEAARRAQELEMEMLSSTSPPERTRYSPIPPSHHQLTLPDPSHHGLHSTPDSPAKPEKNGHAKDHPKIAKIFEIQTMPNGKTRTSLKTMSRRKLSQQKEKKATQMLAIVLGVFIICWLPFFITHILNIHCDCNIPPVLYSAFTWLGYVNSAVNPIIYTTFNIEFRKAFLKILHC
How it was run: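 HEK293 cells stably expressing human DRD2, pre-treated with PDE inhibitor Ro20-1724 (0.1 mM final) and compound 10 min at room temperature, then stimulated with NKH477 (200nM […]) for 30 min. cAMP read by HTRF (665/620 nm).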

[18] = cAMP Responsive Elements (CRE) small molecule antagonists, cell-based qHTS assay (AID 1963591; active = well fitted inhibition curve with a large enough effect in the signal ratio in the repeat runs, not every such curve was filed as active; the % refers to the signal ratio)
How it was run: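 qHTS in CRE-bla HEK 293T cells: compound in DMSO, then 0.25 uM NKH477 (final), 3 h at 37 °C/5% CO2; beta-lactamase FRET read-out after 2 h substrate incubation.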

[19] = molecular target: D(2) dopamine receptor (Homo sapiens) (UniProt P14416); assay: Dopamine D2 receptor (DRD2) small molecule antagonists, cell-based qHTS assay (AID 1963595; active = well fitted inhibition curve with a large enough effect in the signal ratio in the repeat runs, with a control signal flat; the % refers to the signal ratio)
How it was run: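 Readout: HTRF cAMP, cAMP-d2 competing with cellular cAMP for anti-cAMP cryptate, read after 1 h. Cells: DRD2-HEK293. Conditions: 0.1 mM Ro20-1724, 12 nM quinpirole, 200 nM NKH477, 30 min RT.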

[20] = p53 small molecule agonists, cell-based qHTS assay with human liver microsomes: qHTS cell viability counter screen (AID 1963579); note: nearly all actives have a fitted effect of over 45% in size
How it was run: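 After the 460/530 nm beta-lactamase read, CellTiter-Glo was added to the same wells and luminescence measured after 30 min at room temperature, giving viability of p53RE-bla cells treated 16 h with compounds plus microsomes and NADPH.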

Row | Compound | Potency [1] | Potency [2] | Potency [3] | Potency [4] | Potency [5] | Potency [6] | Potency [7] | Potency [8] | Potency [9] | Potency [10] | Potency [11] | Potency [12] | Potency [13] | Potency [14] | Potency [15] | Potency [16] | Potency [17] | Potency [18] | Potency [19] | Potency [20]
1 | CC1=CC(=O)CC(C)(C)C1 | 2.5 µM (active) and inactive | inactive | inactive | inactive | inactive | inactive | inactive | 16.7 µM (active) and inactive | inactive | inactive | inactive | inactive | inactive | inactive | inactive | inactive | inactive | – | – | –
2 | c1ccc2n[nH]nc2c1 | inactive | inactive | inactive | inactive | inactive | inactive | inactive | inactive | inactive | inactive | inactive | inactive | inactive | inactive | inactive | inactive | – | inactive | inactive | –
3 | [Na+] | inactive | inactive | inactive | inactive | inactive | inactive | inactive | inactive | inactive | inactive | inactive | inactive | inactive | inactive | inactive | inactive | inactive | inactive | inactive | –
4 | C[Si](O[Si](C)(C)C)O[Si](C)(C)C | inactive | inactive | inactive | inactive | inactive | inactive | inactive | inactive | inactive | inactive | inactive | inactive | inactive | inactive | inactive | inactive | inactive | inactive | inactive | –
5 | CCNC(=S)NCC | inactive | inactive | inactive | inactive | inactive | inactive | inactive | inactive | inactive | – | inactive | inactive | inactive | inactive | inactive | – | inactive | inactive | inactive | –
6 | O=S(=O)(O)c1ccc2nc(-c3ccccc3)[nH]c2c1 | inactive | inactive | inactive | inactive | inactive | inactive | inactive | 15.5 µM (active) | – | inactive | inactive | inactive | inactive | inactive | inactive | inactive | inactive | inactive | inactive | –
7 | NC(=O)c1cccnc1 | inactive | inactive | inactive | inactive | inactive | inactive | – | inactive | inactive | inactive | – | – | – | inactive | inactive | inactive | inactive | inactive | inactive | inactive
8 | CCCCC(CC)CO (configuration not stated) | inactive | inactive | inactive | inactive | inactive | inactive | inactive | inactive | inactive | – | inactive | inactive | inactive | inactive | inactive | inactive | inactive | inactive | inactive | –
9 | CCCCC/C(C=O)=C\c1ccccc1 | inactive | inactive | inactive | inactive | inactive | inactive | – | inactive | inactive | inactive | inactive | inactive | inactive | – | inactive | inactive | inactive | inactive | inactive | inactive
10 | CCCCCCCCCCCCCO | inactive | inactive | inactive | inactive | inactive | inactive | – | inactive | inactive | inactive | inactive | inactive | inactive | inactive | inactive | inactive | inactive | inactive | inactive | inactive
11 | NC(N)=Nc1nc(CSCC/C(N)=N/S(N)(=O)=O)cs1 | inactive | inactive | inactive | inactive | inactive | inactive | – | inactive | inactive | inactive | – | – | – | inactive | inactive | inactive | inactive | inactive | inactive | inactive
12 | CCCCC1(COC(=O)CCC(=O)O)C(=O)N(c2ccccc2)N(c2ccccc2)C1=O | inactive | inactive | inactive | inactive | inactive | inactive | inactive | – | inactive | inactive | inactive | inactive | inactive | inactive | inactive | inactive | – | inactive | inactive | –
13 | C=C(C)C(=O)O[C@H]1C[C@@H]2CC[C@@]1(C)C2(C)C | 1.21 µM (active) and inactive | 963 nM (active) and inactive | inactive | inactive | inactive | inactive | inactive | 7.21 µM (active) and inactive | inactive | inactive | inactive | – | inactive | inactive | inactive | inactive | inactive | – | inactive | –
14 | CC(=O)Nc1ccc2c(c1)Cc1cc(NC(C)=O)ccc1-2 | inactive | inactive | inactive | inactive | inactive | inactive | – | inactive | inactive | inactive | inactive | inactive | inactive | – | inactive | inactive | inactive | inactive | inactive | inactive
